Screening data (PubChem)
CXXC DNA block: MLL CXXC-DNA interaction inhibition | MLL-CXXC / FITC-HOXA9 DNA fluorescence polarization | Potency, µM (series often up to 115 µM), hits mostly inhibitors | 0.037% of 290,000 active; active = well fitted inhibition curve with a large enough effect in the polarisation, with a control signal flat, not every such curve was filed as active; inconclusive = small, poorly fitted or top-dose-only effect, or effect the other way, or a change in a side signal; inactive = no such curve, though single readings can be large or run the other way; the % refers to the polarisation
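Fluorescence polarization: 7 uM MLL-CXXC (stock) preincubated 5 min with compounds, then 50 nM fluorescein-HOX-A9 DNA (stock) added; 30 min ambient. Buffer 50 mM Tris-HCl pH 7.5, 50 mM NaCl, 1 mM DTT, 0.05% BSA.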
GoLoco inh red: inhibitors of human Gai1-RGS12 GoLoco interaction (red fluorophore); Gai1:RGS12 GoLoco peptide FP, rhodamine, 10 min; 0.44% of 230,000 active; P63096; Potency, µM (top dose mostly 61.6 µM), actives largely listed as inhibitors; active = well fitted inhibition curve with a large enough effect, not every such curve was filed as active; inactive = no such curve, though single readings can be large or run the other way; note: nearly all actives have a fitted effect of over 30% in size
Menin-MLL TR inh: menin-MLL binding inhibition, Texas Red mutant peptide | O00255 | Menin + Texas Red MLL mutant peptide, fluorescence polarization | Potency, µM (highest dose often 61.6 µM), usual class: inhibitors | 0.23% of 270,000 active | AID 1768; active = well fitted inhibition curve with a large enough effect in the polarisation, with a control signal flat, not every such curve was filed as active; inconclusive = small, poorly fitted or top-dose-only effect, or effect the other way, or a change in a side signal; inactive = no such curve, though single readings can be large or run the other way; the % refers to the polarisation
Menin MLL FP FL: inhibitors of human menin-MLL interaction, wild-type MLL peptide; 290,000 tested, under 10 active; FP activity change, % at 61.4 µM; Fluorescence polarization, fluorescein-MLL peptide displacement from menin; active = well fitted curve in the direction sought with a large enough effect in the polarisation, not every such curve was filed as active; inconclusive = small, poorly fitted or top-dose-only effect, or effect the other way, or a change in a side signal; inactive = no such curve, though single readings can be large or run the other way; the % refers to the polarisation
A number is an active result; - = inactive; ? = inconclusive; . = no result shown; ! = not confirmed by another sample; [ ] = remark or other dose. The entries come from a sample that favours hits as a whole.

SMILES | CXXC DNA block | GoLoco inh red | Menin-MLL TR inh | Menin MLL FP FL
CC(=O)/C(C[N+]1(C)CCCCC1)=N\O | - | 3.2µM | - | -
O=C(O)c1ccc(NC2=C(Cl)C(=O)c3ccccc3C2=O)cc1 | ? | - | . | -
COc1ccc(-n2cccc2/C=C2/NC(=O)N(c3cccc(Cl)c3)C2=O)cc1 | - | 3.55µM | - | -
c1ccc2sc(SSc3nc4ccccc4s3)nc2c1 | - | 10µM | - | -
Cn1c(=O)c2[nH]c(-c3ccccc3Cl)c(O)c2n(C)c1=O | - | 2µM | ? | ?
COc1ccc(CNc2cc(-c3ccoc3)ncn2)c(OC)c1 | . | - | - | ?
Cc1ccccc1-n1c(C)cc(/C=N/Nc2ccc([N+](=O)[O-])cn2)c1C | - | 3.2µM | . | -
O=c1c2c([nH]n1-c1ccccc1)CCCC2 | - | - | ? | -
Cc1nn(-c2ccc(S(=O)(=O)O)cc2)c(O)c1N=Nc1ccc(-c2ccc(N=Nc3ccc4c(S(=O)(=O)O)cc(S(=O)(=O)O)c(N)c4c3O)c(O)c2)cc1O.[Cu].[Cu] | . | 3.2µM | . | .
COC(=O)C1=CO[C@@H](C)[C@@H]2CN3CCc4c([nH]c5ccccc45)[C@@H]3C[C@H]12 | . | . | - | ?
FC(F)Sc1ccc(NC(=S)NC(c2ccccc2)c2ccccc2)cc1 | - | - | 16µM | -
Cc1[nH]n(-c2ccccc2)c(=S)c1C=Nc1cccc([N+](=O)[O-])c1 | - | 13µM | - | -
NC(=O)C[N+]1(CC#CC(O)(c2ccccc2)c2ccccc2)CCCC1 | - | 8.91µM | - | -
COc1ccc(C2CC(=O)C3=C(C2)Nc2ccccc2N(C(=O)CCC(=O)O)C3c2ccc(F)cc2)cc1 (configuration not stated) | - | 5.62µM | . | -
O=C(Nc1ccc(OC(=O)c2ccccc2)c(-c2nc3ccccc3s2)c1)c1ccccc1 | - | - | 18µM | -
NCCC[C@@H](CC(=O)N[C@@H]1CCNC[C@H]1C(=O)N[C@H](CC(=O)N[C@@H](CCC(=O)O)CC(=O)O)Cc1ccccc1)NC(=O)C[C@H](Cc1c[nH]c2ccccc12)NC(=O)[C@@H]1CCCC[C@H]1N | . | 20µM | - | -
O=C(Cl)CCCCCCCC(=O)Cl | . | . | - | -
CC(=O)c1cccc([N+](=O)[O-])c1 | . | - | . | .
Cc1ccc2nc(-c3ccc(N)cc3)sc2c1S(=O)(=O)O | . | - | . | .
CCn1c(CSc2nccn2C)nc2cc(C(=O)O)ccc21 | ? | 15.8µM | ? | ?
Cc1onc(-c2c(Cl)cccc2Cl)c1C(=O)N[C@H]1C(=O)N2[C@H]1SC(C)(C)[C@H]2C(=O)O | . | - | - | -
COc1ccc(N2CCN(C(=O)c3cccnc3)CC2)c([N+](=O)[O-])c1 | ? | 20µM | - | -
COc1ccc2nc(NC(=O)C3CCN(S(=O)(=O)c4cccs4)CC3)sc2c1 | - | - | . | -
CCN1/C(=C/c2sc(-c3ccccc3C)c[n+]2C)Sc2ccccc21 | - | 10µM | 25.1µM | -
CN(C)S(=O)(=O)N1C(=O)c2ccccc2C1=O | - | - | - | -
SMILES | CXXC DNA block | GoLoco inh red | Menin-MLL TR inh | Menin MLL FP FL
CC1(C(=O)O)CCC2(C)CCC3(C)C(=CC(=O)C4C5(C)CCC(O)C(C)(C)C5CCC43C)C2C1 (configuration not stated) | - | . | - | -
O=C(Cn1c2[n+](c3ccc(C(F)(F)F)cc31)CCCCC2)Nc1ccc(Br)cc1 | - | 18µM | - | -
NC(=O)c1ccc(NC(=O)COC(=O)c2c3c(nc4ccccc24)/C(=C\c2cccs2)CCC3)cc1 | - | - | ? | -
COC(=O)[C@H](COC(C)(C)C)NC(=O)O[C@@H]1C(=O)c2cc(Br)ccc2O[C@H]1c1ccc2c(c1)OCO2 | . | - | - | -
CC(=O)c1c(COC(=O)c2ccc(C)cc2)nc2ccccc2[n+]1[O-] | - | - | . | -
CCC(=O)NC1=C(NC(C)c2ccccc2)C(=O)c2ccccc2C1=O (configuration not stated) | - | - | - | -
COC(=O)C1=C[C@@H](C(=O)OC)C2C3=C(C(=O)[C@@]2(C)NC(=O)c2ccccc2)[C@H](C)n2c(=O)n(C)c(=O)n2[C@@H]3C1 (some centres not stated) | . | . | - | -
N#Cc1c(N)sc(=S)c2c1CCCCC2 | - | 25µM | ? | ?
CCC(=O)[C@]12O[C@@]3(C4C(=O)OCCC41)N(CC)C(C)=C(C(=O)OC)C(c1ccccc1)N3C2=O (some centres not stated) | . | . | -[11.7 µM] | -[11.7 µM]
CNc1ncnc2c1ncn2[C@@H]1O[C@H](COP(=O)(O)O)[C@@H](O)[C@H]1O | . | - | . | .
OC(COCC1COc2ccccc2O1)CN1CCN(c2ccccc2)CC1 (configuration not stated) | - | - | - | -
CN1CCC(=C2c3ccccc3Sc3ccccc32)CC1 | - | 18µM! | - | -
COC(=O)NC(c1ccco1)[C@]1(C(C)=O)CCCC1=O (some centres not stated) | . | . | -[11.7 µM] | -[11.7 µM]
CCCCCCCCCCOc1cc2c(=O)c(C(=O)OCC)c[nH]c2cc1OCC | - | . | - | -
CCCCC[n+]1cccc2c3ccccc3ccc21 | - | 15.8µM | ? | ?
CCC(=Nc1ccc(N)cc1)C1=C(O)C(C(=O)OC)C(C)(C)CC1=O (configuration not stated) | - | . | 31.6µM | ?
COCCn1c(=O)cnc2cnc(N3CCN(C)CC3)nc21 | . | - | 35µM | -
CN1CC(O)C2=CC(=O)C(=O)C=C21 (configuration not stated) | . | 3.55µM | . | .
O=c1cc(-c2ccc(F)cc2F)[nH]c2ccc(F)cc12 | . | - | - | -
CC(=O)NN1C(=O)/C(=C2/Sc3ccc(Cl)cc3N2C)SC1=S | - | . | 35.5µM | -
CC(C)CCNC(=O)C(CC(C)C)NC(=O)C1OC1C(=O)O (configuration not stated) | . | . | - | -
N#Cc1ccc(-c2csc(NC(=O)c3ccc(S(=O)(=O)N4CCc5ccccc5C4)cc3)n2)cc1 | - | - | 11µM | -
O=c1[nH]n(-c2ccccc2)c(=O)c(Cl)c1Cl | - | - | 13µM | -
COc1ccc(-c2ccc(N(C)C)cc2)cc1C1C2C=CCC(C)C2C(=O)N1Cc1ccccc1 (configuration not stated) | . | . | - | -
CC(=O)Nc1nc(CC(C)C)cc(-c2ccco2)c1C#N | - | 2.8µM | - | -
SMILES | CXXC DNA block | GoLoco inh red | Menin-MLL TR inh | Menin MLL FP FL
Cc1ccccc1Nc1nc(Nc2ccccc2C)nc(SC2=NCCS2)n1 | - | - | - | -
CCCC[C@@H]1C[C@H]1C(NC(=O)c1cccnc1)c1ccc(-c2ccccc2)cc1 (some centres not stated) | . | - | - | -
O=C(O)c1ccc(Nc2cc(Cl)c3nonc3c2[N+](=O)[O-])cc1 | - | 14.1µM | ? | -
Cn1c(=O)c(Nc2ccc(Cl)cc2)c2c3c(cccc31)C(=O)c1ccccc1-2 | ? | 14µM | - | ?
CCCSc1nc2cc(C)c(C)cc2n1CC(O)CO (configuration not stated) | - | - | - | -
CC(=O)c1c(COC(=O)c2cccnc2)nc2ccccc2[n+]1[O-] | - | 8.91µM | - | -
C[n+]1ccc(/C=C/c2ccc(Br)cc2)cc1 | - | 20µM | . | -
IC(I)I | - | 14.1µM | - | -
Cc1ccc2nc(NCCN)c3ncc(C)n3c2c1 | . | . | - | -
